Active and inactive are the calls of the source. The calls were made as follows: active = hit-call score of the fitted dose curve at least 0.9, where 1 is the maximum; inactive = score below 0.9.
Legend:
[1] = molecular target: Bile acid receptor (Homo sapiens) (UniProt Q96RI1); assay: ATG_IR1_CIS: Attagene CIS-FACTORIAL HepG2 Assay for human Nuclear Receptor Subfamily 1 Group H Member 4 (NR1H4), IR1 submotif (AID 2282946); conditions: IR1 reporter transcription, actives raise or lower the signal
Procedure, shortened: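 HepG2 cells transiently transfected with multiplexed cis-element reporter units read endogenous transcription factor activity. After 24 h compound exposure, reporter mRNA was quantified by RT-PCR, fluorescent labelling, HpaI digestion and capillary electrophoresis; bidirectional fitting versus DMSO baseline.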

[2] = ATG_GRE_CIS: Attagene CIS-FACTORIAL HepG2 Assay for human Glucocorticoid Response Elements (GRE) (AID 2282947); conditions: HepG2 GRE cis-reporter, Attagene multiplex mRNA; actives raise or lower the signal
Procedure, shortened: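 Multiplexed cis-reporter mRNA induction, HepG2, 24 h post-dose. RT-PCR, FAM-labelled, HpaI-digested amplicons by CE. Bidirectional fit vs DMSO.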

[3] = ATG_ISRE_CIS: Attagene CIS-FACTORIAL HepG2 Assay for human Interferon Regulatory Factor 1 (IRF1) binding to an Interferon-Stimulated Response Element (ISRE) (AID 2282948); conditions: HepG2 ISRE cis-reporter (Attagene), mRNA transcription readout; actives raise or lower the signal
Procedure, shortened: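 Read-out: fluorescent RT-PCR products resolved by capillary electrophoresis, reporting endogenous transcription factor activity via ISRE-driven reporter mRNA in transfected HepG2 cells dosed for 24 h; gain or loss fitted relative to DMSO.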

[4] = ATG_M_32_CIS: Attagene CIS-FACTORIAL HepG2 Assay for M32 Transcription Factor (Internal Marker) (AID 2282949); conditions: HepG2 Attagene cis-factorial M32 reporter, mRNA; actives raise or lower the signal;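 also: background control marker of the multiplexed CIS panel rather than a real target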
Procedure, shortened: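 Using DMSO as baseline, bidirectional curve fits were applied to reporter mRNA signals. These came from transiently transfected HepG2 cells exposed for 24 h, with RNA analysed by RT-PCR, FAM primer extension, HpaI digestion and CE.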

[5] = ATG_M_06_CIS: Attagene CIS-FACTORIAL HepG2 Assay for M06 Transcription Factor (Internal Marker) (AID 2282950); conditions: HepG2 Attagene CIS-FACTORIAL M06 internal marker reporter; actives raise or lower the signal
Procedure, shortened: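 One of many multiplexed endpoints: HepG2 reporter mRNA after 24 h dosing, detected by RT-PCR and capillary electrophoresis fluorescence; gain or loss of signal analysed against DMSO.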

[6] = molecular target: Hypoxia-inducible factor 1-alpha (Homo sapiens) (UniProt Q16665); assay: ATG_HIF1a_CIS: Attagene CIS-FACTORIAL HepG2 Assay for human Hypoxia Inducible Factor 1 (HIF1A) (AID 2282951); conditions: HepG2 Attagene cis-factorial HIF1a reporter transcription; actives raise or lower the signal
Procedure, shortened: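 Dosed 24 h, transfected HepG2 cells yielded total RNA whose reporter transcripts were RT-PCR-amplified and sized by capillary electrophoresis using fluorescent labelling; DMSO defined baseline, with gain and loss of signal both fitted.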

[7] = molecular target: Hepatocyte nuclear factor 6 (Homo sapiens) (UniProt Q9UBC0); assay: ATG_HNF6_CIS: Attagene CIS-FACTORIAL HepG2 Assay for human Hepatocyte Nuclear Factor 6 (HNF6) (AID 2282952); conditions: HepG2 Attagene cis-factorial HNF6 reporter transcription; actives raise or lower the signal
Procedure, shortened: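 Using cis-element reporters in HepG2 liver cells, the assay tracks endogenous factor-driven transcription 24 h post-dosing. Signal comes from 6-FAM-labelled, HpaI-digested RT-PCR fragments, with gain or loss scored against DMSO.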

[8] = ATG_MRE_CIS: Attagene CIS-FACTORIAL HepG2 Assay for human Metal Responsive Element (MRE) (AID 2282954); conditions: HepG2 MRE cis-reporter transcription, Attagene multiplex; actives raise or lower the signal
Procedure, shortened: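 Multiplexed cis-reporter assay in human HepG2 liver cells, 24 h incubation with test chemical. Reporter transcripts measured by RT-PCR and capillary electrophoresis; values from bidirectional curve fitting versus DMSO.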

[9] = ATG_PBREM_CIS: Attagene CIS-FACTORIAL HepG2 Assay for human Phenobarbital-responsive Enhancer Module (PBREM) (AID 2282955); conditions: HepG2 PBREM cis-reporter, Attagene multiplexed transcription; actives raise or lower the signal
Procedure, shortened: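 Transfected liver-derived HepG2 cells exposed 24 h; PBREM reporter transcript quantified via RT-PCR and capillary electrophoresis, with activity in either direction referenced to DMSO.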

[10] = molecular target: Paired box protein Pax-6 (Homo sapiens) (UniProt P26367); assay: ATG_Pax6_CIS: Attagene CIS-FACTORIAL HepG2 Assay for human Paired Box 6 (PAX6) (AID 2282956); conditions: HepG2 CIS-FACTORIAL PAX6 reporter transcription, RNA readout; actives raise or lower the signal
Procedure, shortened: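 Readout: reporter transcript fluorescence after RT-PCR and capillary electrophoresis. Cells: HepG2, transiently transfected with cis-regulated MRTUs. Exposure 24 h. Gain or loss of signal fitted bidirectionally relative to DMSO.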

[11] = ATG_PPRE_CIS: Attagene CIS-FACTORIAL HepG2 Assay for human Peroxisome Proliferator-activated Response Element (PPRE) (AID 2282958); conditions: HepG2 PPRE cis-element reporter, Attagene transcription factor profiling; actives raise or lower the signal
Procedure, shortened: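 Measured endpoint: PPRE-controlled reporter mRNA, detected by RT-PCR and capillary electrophoresis fluorescence, from transiently transfected HepG2 cells 24 h after dosing. Curves fitted in both directions using DMSO baseline.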

[12] = ATG_RORE_CIS: Attagene CIS-FACTORIAL HepG2 Assay for human RAR-related Orphan Receptor Element (RORE) (AID 2282959); conditions: HepG2 Attagene cis-factorial RORE reporter, mRNA; actives raise or lower the signal
Procedure, shortened: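 Transiently transfected HepG2 reporter cells were treated 24 h. Reporter transcripts were detected by RT-PCR and capillary electrophoresis, with bidirectional fitting against DMSO.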

[13] = ATG_Sox_CIS: Attagene CIS-FACTORIAL HepG2 Assay for human SRY-box transcription factor (SOX) (AID 2282960); conditions: HepG2 Attagene cis-factorial SOX reporter, mRNA; actives raise or lower the signal
Procedure, shortened: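 Gain- or loss-of-signal endpoint, fitted bidirectionally with DMSO as negative control. Based on reporter mRNA from transfected HepG2 cells harvested 24 h post-treatment and quantified via RT-PCR and capillary electrophoresis.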

[14] = molecular target: Transcription factor Sp1 (Homo sapiens) (UniProt P08047); assay: ATG_Sp1_CIS: Attagene CIS-FACTORIAL HepG2 Assay for human Specificity Protein 1 (Sp1) (AID 2282961); conditions: HepG2 Sp1 cis-reporter transcription, actives raise or lower the signal
Procedure, shortened: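 Endpoint reflects endogenous Sp1 transcriptional activity, not an exogenous fusion protein: HepG2 cells with transfected cis-regulated reporters, 24 h dosing, RT-PCR/capillary electrophoresis mRNA read-out, DMSO-normalised bidirectional fit.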

[15] = ATG_SREBP_CIS: Attagene CIS-FACTORIAL HepG2 Assay for human Sterol Regulatory Element Binding (SREBP) (AID 2282962); conditions: HepG2 Attagene cis-factorial SREBP reporter, mRNA; actives raise or lower the signal
Procedure, shortened: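 Readout: fluorescent reporter-transcript peaks resolved by capillary electrophoresis after RT-PCR. Cells were human HepG2 carrying transfected cis-promoter reporter constructs, dosed for 24 h. Gain or loss of signal was fitted against DMSO controls.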

[16] = molecular target: Signal transducer and activator of transcription 3 (Homo sapiens) (UniProt P40763); assay: ATG_STAT3_CIS: Attagene CIS-FACTORIAL HepG2 Assay for human Signal Transducer and Activator of Transcription 3 (STAT3) (AID 2282963); conditions: HepG2, Attagene cis-factorial STAT3 reporter transcription; actives raise or lower the signal
Procedure, shortened: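 Cis-factorial format: endogenous transcription factors in HepG2 drive transfected reporter units. After 24 h treatment, reporter RNA was reverse-transcribed, amplified, FAM-labelled and HpaI-digested before CE analysis; activity scored in both directions against DMSO.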

[17] = ATG_TA_CIS: Attagene CIS-FACTORIAL HepG2 Assay for human TA Basal Promoter (AID 2282964); conditions: HepG2 Attagene CIS-factorial TA basal promoter reporter; actives raise or lower the signal
Procedure, shortened: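 Transient MRTU transfection of HepG2 preceded 24 h compound exposure. Reporter mRNA levels were then read by RT-PCR with capillary electrophoresis, and this background-control endpoint was fitted bidirectionally to DMSO.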

[18] = ATG_TCF_b_cat_CIS: Attagene CIS-FACTORIAL HepG2 Assay for human T-Cell-Factor with beta-catenin (TCF/b-cat) (AID 2282965); conditions: HepG2 TCF/beta-catenin cis-reporter transcription, actives raise or lower the signal
Procedure, shortened: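 Endogenous transcription factor activity is captured through cis-promoter reporter constructs transiently introduced into human HepG2 liver cells. Induced reporter mRNA is measured after 24 h and fitted bidirectionally relative to DMSO.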

[19] = molecular target: Heat shock factor protein 1 (Homo sapiens) (UniProt Q00613); assay: ATG_HSE_CIS: Attagene CIS-FACTORIAL HepG2 Assay for human Heat Shock Transcription Factor 1 (HSE) (AID 2282953); conditions: HepG2 HSE cis-reporter, Attagene RNA transcription; actives raise or lower the signal
Procedure, shortened: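 Using HepG2 with transfected cis-driven reporter constructs, compound effects on endogenous factor activity are scored as reporter mRNA change at 24 h. Detection: RT-PCR, HpaI digestion, capillary electrophoresis; bidirectional fitting to DMSO.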

[20] = ATG_PXRE_CIS: Attagene CIS-FACTORIAL HepG2 Assay for human Pregnane X Receptor Element (PXRE) (AID 2282957); conditions: HepG2 Attagene CIS-FACTORIAL PXRE reporter, mRNA; actives raise or lower the signal
Procedure, shortened: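 Using HepG2 transfected with multiple reporter transcription units, endogenous factor-driven transcription was scored as reporter mRNA after 24 h exposure.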

Measured: AC50

Hypoxia-inducible factor 1-alpha (Homo sapiens), sequence (Q16665 whole entry, looked up): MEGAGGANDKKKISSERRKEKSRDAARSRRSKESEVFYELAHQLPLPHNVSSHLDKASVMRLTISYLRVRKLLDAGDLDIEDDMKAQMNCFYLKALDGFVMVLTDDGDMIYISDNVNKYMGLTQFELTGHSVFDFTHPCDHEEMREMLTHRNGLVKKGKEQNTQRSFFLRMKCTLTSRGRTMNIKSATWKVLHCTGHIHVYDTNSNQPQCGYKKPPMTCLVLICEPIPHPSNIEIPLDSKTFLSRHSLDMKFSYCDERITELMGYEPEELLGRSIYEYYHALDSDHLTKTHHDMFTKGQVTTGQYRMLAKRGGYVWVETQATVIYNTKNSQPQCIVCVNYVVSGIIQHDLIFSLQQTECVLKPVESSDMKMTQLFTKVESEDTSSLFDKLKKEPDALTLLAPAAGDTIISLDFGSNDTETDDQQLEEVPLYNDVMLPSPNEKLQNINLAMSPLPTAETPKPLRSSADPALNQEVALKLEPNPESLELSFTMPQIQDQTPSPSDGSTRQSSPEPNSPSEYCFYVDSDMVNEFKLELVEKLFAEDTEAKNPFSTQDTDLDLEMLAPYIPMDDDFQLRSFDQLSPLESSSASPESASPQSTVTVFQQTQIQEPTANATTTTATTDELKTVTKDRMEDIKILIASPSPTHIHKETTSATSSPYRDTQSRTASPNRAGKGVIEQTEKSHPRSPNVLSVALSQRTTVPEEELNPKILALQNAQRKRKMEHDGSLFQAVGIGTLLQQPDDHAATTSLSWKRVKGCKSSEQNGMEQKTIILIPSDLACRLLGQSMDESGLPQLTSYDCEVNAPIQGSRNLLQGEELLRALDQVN
Bile acid receptor (Homo sapiens), sequence (Q96RI1 whole entry, looked up): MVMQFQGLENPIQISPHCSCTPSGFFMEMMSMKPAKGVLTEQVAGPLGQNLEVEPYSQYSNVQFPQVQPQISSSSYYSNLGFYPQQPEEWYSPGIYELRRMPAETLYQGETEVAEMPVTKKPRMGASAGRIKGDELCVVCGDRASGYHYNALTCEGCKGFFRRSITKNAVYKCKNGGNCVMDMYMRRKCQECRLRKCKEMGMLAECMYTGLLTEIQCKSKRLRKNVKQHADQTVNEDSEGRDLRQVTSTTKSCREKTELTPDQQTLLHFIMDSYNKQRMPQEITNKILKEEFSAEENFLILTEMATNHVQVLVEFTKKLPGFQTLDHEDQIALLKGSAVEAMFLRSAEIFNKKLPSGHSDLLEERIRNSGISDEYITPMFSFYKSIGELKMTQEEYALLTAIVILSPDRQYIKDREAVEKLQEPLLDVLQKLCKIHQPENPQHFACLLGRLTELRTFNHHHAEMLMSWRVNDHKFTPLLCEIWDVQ
Hepatocyte nuclear factor 6 (Homo sapiens), sequence (Q9UBC0 whole entry, looked up, the tested form may be a part): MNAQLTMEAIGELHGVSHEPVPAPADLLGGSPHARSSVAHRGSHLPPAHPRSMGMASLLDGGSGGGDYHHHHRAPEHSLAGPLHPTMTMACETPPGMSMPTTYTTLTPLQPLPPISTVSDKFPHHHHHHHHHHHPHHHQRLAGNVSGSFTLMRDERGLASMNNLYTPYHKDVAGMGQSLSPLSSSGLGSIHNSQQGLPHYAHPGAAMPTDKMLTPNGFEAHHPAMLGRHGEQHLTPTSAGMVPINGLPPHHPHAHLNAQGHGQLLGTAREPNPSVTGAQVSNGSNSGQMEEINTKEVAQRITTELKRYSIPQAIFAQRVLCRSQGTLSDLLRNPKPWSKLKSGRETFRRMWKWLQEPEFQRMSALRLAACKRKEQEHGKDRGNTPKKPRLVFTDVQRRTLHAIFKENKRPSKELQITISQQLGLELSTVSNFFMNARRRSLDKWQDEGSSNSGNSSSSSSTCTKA
Heat shock factor protein 1 (Homo sapiens), sequence (Q00613 whole entry, looked up): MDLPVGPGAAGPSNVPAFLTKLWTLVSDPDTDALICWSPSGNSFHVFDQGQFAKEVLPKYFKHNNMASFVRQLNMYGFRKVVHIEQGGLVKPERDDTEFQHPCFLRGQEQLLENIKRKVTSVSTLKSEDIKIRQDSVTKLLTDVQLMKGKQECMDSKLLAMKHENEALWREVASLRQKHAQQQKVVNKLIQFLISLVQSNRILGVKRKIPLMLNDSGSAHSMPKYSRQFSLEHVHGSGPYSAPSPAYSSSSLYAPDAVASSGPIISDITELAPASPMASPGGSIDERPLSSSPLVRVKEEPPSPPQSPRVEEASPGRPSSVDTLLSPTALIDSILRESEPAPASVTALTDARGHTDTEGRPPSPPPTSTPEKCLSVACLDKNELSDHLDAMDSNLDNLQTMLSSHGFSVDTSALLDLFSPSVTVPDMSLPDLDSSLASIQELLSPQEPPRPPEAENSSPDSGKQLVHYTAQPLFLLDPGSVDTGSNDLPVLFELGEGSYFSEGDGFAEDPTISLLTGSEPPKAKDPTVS
Signal transducer and activator of transcription 3 (Homo sapiens), sequence (P40763 whole entry, looked up): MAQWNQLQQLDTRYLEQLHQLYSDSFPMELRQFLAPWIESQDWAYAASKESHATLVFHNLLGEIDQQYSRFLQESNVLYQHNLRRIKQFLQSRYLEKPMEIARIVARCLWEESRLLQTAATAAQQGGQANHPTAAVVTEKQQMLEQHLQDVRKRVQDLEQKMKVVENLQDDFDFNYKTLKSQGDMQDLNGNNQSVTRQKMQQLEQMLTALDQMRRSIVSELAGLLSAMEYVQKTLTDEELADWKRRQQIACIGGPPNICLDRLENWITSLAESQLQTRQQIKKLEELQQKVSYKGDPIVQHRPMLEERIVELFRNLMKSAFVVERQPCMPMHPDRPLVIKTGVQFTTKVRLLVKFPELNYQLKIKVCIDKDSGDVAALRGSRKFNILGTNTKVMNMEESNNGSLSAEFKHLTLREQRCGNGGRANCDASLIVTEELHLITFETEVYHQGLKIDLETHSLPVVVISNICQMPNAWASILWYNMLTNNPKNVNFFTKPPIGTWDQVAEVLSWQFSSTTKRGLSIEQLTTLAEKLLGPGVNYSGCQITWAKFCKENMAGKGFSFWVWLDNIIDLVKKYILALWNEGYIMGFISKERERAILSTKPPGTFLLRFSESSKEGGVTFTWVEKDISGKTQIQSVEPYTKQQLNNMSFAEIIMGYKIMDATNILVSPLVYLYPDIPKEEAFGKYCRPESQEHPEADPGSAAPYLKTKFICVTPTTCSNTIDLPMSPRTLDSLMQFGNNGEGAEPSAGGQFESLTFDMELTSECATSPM
Transcription factor Sp1 (Homo sapiens), sequence (P08047 whole entry, looked up, the tested form may be a part): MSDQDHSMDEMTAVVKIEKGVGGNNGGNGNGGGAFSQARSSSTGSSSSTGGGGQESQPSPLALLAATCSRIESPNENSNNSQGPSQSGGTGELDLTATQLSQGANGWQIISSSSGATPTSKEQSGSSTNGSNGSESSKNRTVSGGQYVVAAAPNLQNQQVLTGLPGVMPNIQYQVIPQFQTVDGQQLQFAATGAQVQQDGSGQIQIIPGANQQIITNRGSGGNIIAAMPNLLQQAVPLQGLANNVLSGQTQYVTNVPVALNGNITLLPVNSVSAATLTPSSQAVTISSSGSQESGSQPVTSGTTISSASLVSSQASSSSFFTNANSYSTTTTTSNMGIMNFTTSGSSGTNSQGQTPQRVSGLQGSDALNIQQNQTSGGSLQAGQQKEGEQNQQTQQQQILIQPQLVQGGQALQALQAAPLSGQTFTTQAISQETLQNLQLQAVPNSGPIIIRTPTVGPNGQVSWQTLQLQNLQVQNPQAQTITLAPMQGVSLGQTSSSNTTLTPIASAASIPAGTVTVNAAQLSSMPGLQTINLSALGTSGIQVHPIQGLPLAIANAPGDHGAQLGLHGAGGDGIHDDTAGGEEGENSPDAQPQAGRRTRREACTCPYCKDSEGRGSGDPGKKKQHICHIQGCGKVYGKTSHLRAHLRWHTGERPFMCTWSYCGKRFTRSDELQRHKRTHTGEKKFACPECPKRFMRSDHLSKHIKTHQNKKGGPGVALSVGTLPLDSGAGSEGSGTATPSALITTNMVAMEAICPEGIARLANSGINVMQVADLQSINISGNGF
Paired box protein Pax-6 (Homo sapiens), sequence (P26367 whole entry, looked up): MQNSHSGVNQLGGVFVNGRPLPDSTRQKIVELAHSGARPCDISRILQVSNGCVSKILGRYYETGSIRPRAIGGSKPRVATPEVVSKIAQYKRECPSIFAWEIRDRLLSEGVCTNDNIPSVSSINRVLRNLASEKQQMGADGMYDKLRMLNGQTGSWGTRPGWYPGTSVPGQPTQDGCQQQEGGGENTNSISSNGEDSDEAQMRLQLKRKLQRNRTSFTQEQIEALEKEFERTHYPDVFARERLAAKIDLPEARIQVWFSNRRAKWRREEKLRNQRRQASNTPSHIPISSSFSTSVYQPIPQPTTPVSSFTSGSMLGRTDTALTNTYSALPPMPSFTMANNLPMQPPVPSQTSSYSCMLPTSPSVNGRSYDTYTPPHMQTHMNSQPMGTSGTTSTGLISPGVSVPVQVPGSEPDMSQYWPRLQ

CC(=O)O[C@]1(C(C)=O)CC[C@H]2[C@@H]3C[C@H](C)C4=CC(=O)CC[C@]4(C)[C@H]3CC[C@@]21C
active: [3] 67.1 µM | [8] 49.9 µM | [12] 11.2 µM | [17] 42.4 µM
not listed: [19] | [20]
inactive: all other assays above

OCCN1CCNCC1
not listed: [12]
inactive: all other assays above

C=C(C)C(=O)OCCOC(=O)CC(C)=O
not listed: [9] | [12] | [19]
inactive: all other assays above

CC(C)(C)C(=O)c1ccccc1
active: [20] 53 µM
not listed: [11] | [16]
inactive: all other assays above

CN(C)CCCN
inactive: all assays above

O=C1O[C@@H]2[C@@H](O)[C@H](O)O[C@@H]2[C@H]1O
not listed: [11] | [16]
inactive: all other assays above

C=CC(C)(O)CCC=C(C)CCC=C(C)C (stereo not given)
active: [2] 100 µM | [3] 170 µM | [5] 166 µM | [6] 170 µM | [7] 158 µM | [19] 163 µM | [8] 136 µM | [10] 134 µM | [20] 9.06 µM | [13] 148 µM | [14] 161 µM | [15] 114 µM | [16] 100 µM
inactive: [1] | [4] | [11] | [12]

CCC(=O)/C=C/C1C(C)=CCCC1(C)C (stereo not given)
active: [20] 4.76 µM | [11] 35 µM
not listed: [9] | [12]
inactive: all other assays above

From PubChem BioAssay (EPA / NIEHS)
